The source of these data is ChEMBL document CHEMBL1961873, “Compounds: GSK PKIS; Assays: Nanosyn kinase panel” (2012).

Several values for one entry are separate records, joined by “and”; a condition that tells them apart may be missing. Identical values can stand only once.
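Note: reported percentages are mean inhibition values.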

The test deals with CDK3/Cyclin E (Homo sapiens) (UniProt P24864+Q00526). The following applies: at 0.1 µM.
CDK3/Cyclin E (Homo sapiens), sequence (P24864 whole entry, looked up): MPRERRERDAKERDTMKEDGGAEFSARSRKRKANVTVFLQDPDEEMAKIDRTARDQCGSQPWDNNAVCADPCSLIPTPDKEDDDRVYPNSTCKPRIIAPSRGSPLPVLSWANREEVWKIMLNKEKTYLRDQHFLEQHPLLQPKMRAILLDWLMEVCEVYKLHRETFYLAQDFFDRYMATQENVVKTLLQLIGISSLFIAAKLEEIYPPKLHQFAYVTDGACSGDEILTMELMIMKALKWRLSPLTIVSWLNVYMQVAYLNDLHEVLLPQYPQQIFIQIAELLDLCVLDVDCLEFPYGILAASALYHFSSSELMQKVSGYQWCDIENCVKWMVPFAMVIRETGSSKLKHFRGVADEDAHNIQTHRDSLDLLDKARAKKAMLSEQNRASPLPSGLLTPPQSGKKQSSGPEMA
CDK3/Cyclin E (Homo sapiens), sequence (Q00526 whole entry, looked up): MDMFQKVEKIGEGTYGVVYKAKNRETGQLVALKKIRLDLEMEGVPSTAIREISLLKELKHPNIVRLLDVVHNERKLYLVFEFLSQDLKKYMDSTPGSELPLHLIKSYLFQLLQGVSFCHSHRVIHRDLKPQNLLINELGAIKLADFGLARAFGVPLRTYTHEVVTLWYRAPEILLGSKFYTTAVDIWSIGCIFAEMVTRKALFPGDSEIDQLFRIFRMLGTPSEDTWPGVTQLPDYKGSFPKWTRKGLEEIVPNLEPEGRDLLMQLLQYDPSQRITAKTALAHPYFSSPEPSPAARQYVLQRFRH
Take `Cc1cc(O)cc(C)c1/C=C/c1cncc(C(N)=O)c1`: the inhibition is -0.91%.
As to `CC1=C(C(=O)Nc2ccc3[nH]ncc3c2)C(c2ccc(F)cc2)N=C(c2ccc(C(F)(F)F)nc2)N1` (stereo unspecified), the inhibition turned out to be 0.12%.
Turning to `COc1c(C(N)=O)cc(-c2ccc(Cl)cc2)cc1-c1ccc(S(N)(=O)=O)cc1`, the inhibition was -4.73%.
As to `Cc1cc(O)cc(C)c1/C=C/c1cncc(C(=O)OC(C)(C)C)c1`, the inhibition was 0.28%.
Regarding `COc1ccc(Nc2ncc(-c3ccccc3)o2)cc1OC`, the inhibition turned out to be 6.29%.
Take `Fc1ccc(Nc2nccc(-c3c(-c4ccc(C(F)(F)F)cc4)nn4ncccc34)n2)cc1F`: the inhibition is 0.39%.
Next, `O=C(O[C@H]1CN[C@H](C#Cc2cc3ncnc(Nc4ccc(OCc5cccc(F)c5)c(Cl)c4)c3s2)C1)N1CCOCC1`: 2.77%.
As to `COc1ccc2ncn(-c3cc(O[C@H](C)c4ccccc4C(F)(F)F)c(C(N)=O)s3)c2c1`, the inhibition turned out to be 1.1%.
As for `CNC(=O)c1ncccc1Nc1nc(Nc2cc3c(cc2OC)CCCN3C(=O)CN(C)C)nc2[nH]ccc12`, the inhibition amounted to 3.92%.
For the compound `COc1ccccc1-c1cc(/C=C2\C(=O)Nc3ncc(Br)cc32)cc(Br)c1O`, the inhibition was determined as 5.76%.
With `c1cnn2ncc(-c3ccnc(NCCCN4CCOCC4)n3)c2c1`, the inhibition was 0.96%.
As to `CCCNc1cccc(-n2ncc3c(N/N=C/c4ccncc4)ncnc32)c1`, the inhibition was 0.47%.
Turning to `OCCCNc1nccc(-c2c(-c3ccc(F)cc3)nn3cc(C(F)(F)F)ccc23)n1`, the inhibition is 1.49%.
On to `CS(=O)(=O)Nc1ccc(-c2ccc3c(NC(=O)C4CC4)n[nH]c3c2)cc1`, for which the inhibition is 0.71%.
The figure for `CN1CCC(C(=O)Nc2n[nH]c3nc(-c4ccc(O)cc4)c(Br)cc23)CC1` is 12.5% and 12.3%.
Next, `CS(=O)(=O)Nc1ccc(-c2cc(-c3ccccc3)cc(C(N)=O)c2N)cc1`: -0.04%; `COc1cccc(Nc2nccc(-c3cnn4ncccc34)n2)c1`: 42.2%; `CS(=O)(=O)CCNCc1ccc(-c2ccc3ncnc(Nc4ccc(OCc5ccccc5)cc4)c3c2)o1`: -1.1%.
With `CC(C)c1ccc(-c2cc(-c3c[nH]nc3-c3ccccn3)ccn2)cc1`, the inhibition was -1.25%.
The figure for `FC(F)(F)CNc1nccc(-c2cnn3ncccc23)n1` is 1.36%; for `Cc1nnc(-c2cccc(-c3ccc(C(=O)NCC4CC4)cc3)c2)o1` it is 3.15%; for `COc1ccc(-c2nn3ncccc3c2-c2ccnc(Nc3ccc(F)c(F)c3)n2)cc1` it is 1.3%.
For the compound `O=C(Nc1n[nH]c2nnc(-c3cccnc3)cc12)C1CC1`, the inhibition is 35.9%.
For `NS(=O)(=O)c1ccc(N/N=C2\C(=O)Nc3cccc(CCc4ccncc4)c32)cc1`, the inhibition amounted to 32.4%.
For `CNC(=O)c1cncc(/C=C/c2ccccc2C)c1`, the inhibition was 7.08%.
Regarding `NS(=O)(=O)c1ccc(N/N=C2\C(=O)Nc3ccc(C(=O)NCc4ccncc4)cc32)cc1`, the inhibition was found to be 53.2%.
The figure for `CCS(=O)(=O)c1ccc(OC)c(Nc2ncc(-c3cccc(F)c3)o2)c1` is -0.92%.
`COc1cccc(-n2ncc3c(N/N=C/c4ccc(C(=O)NCCN(C)C)cc4)ncnc32)c1`: the inhibition was 5.6%.
The figure for `COC(=O)Nc1nc2ccc(Oc3ccc(NC(=O)Nc4cc(C(F)(F)F)ccc4F)cc3)cc2s1` is 0.88%; for `Cn1c(-c2nonc2N)nc2cnccc21` it is 6.05%.
For `CCN1CCC(C(=O)Nc2n[nH]c3nnc(-c4cccc(F)c4F)cc23)CC1`, the inhibition came out at 2.37%.

In general, inhibition refers to the change of the read-out against control, counted positive when it falls.
